Test results from PubChem BioAssay (NCATS).
Records with an inconclusive call do not appear. Active and inactive are the calls of the source. Calls come from the whole dose curve; as a rule, active = well fitted cell-killing curve with a large enough effect; inconclusive = small, poorly fitted or top-dose-only effect, or effect the other way; inactive = flat fitted curve, though single readings scatter.

How the values were obtained:
Experiment in all cases: Primary qHTS to identify gynecologic anti-cancer compounds using libraries of approved drugs and bioactive compounds (AID 1345084); note: nearly all actives have a fitted effect of over 55% in size
Conditions in all cases: Gynecologic cancer cell panel viability, ATPlite luminescence, 48 h; series mostly up to 57.5 µM
[1] = tested on: JEG-3
Outline: (§1)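 Cell viability after 48 h drug treatment, ATPlite luminescence readout; five doses.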

[2] = tested on: OV90
Outline: as §1

[3] = tested on: PA-1
Outline: as §1

[4] = tested on: SKOV3
Outline: as §1

[5] = tested on: Tov-21-G
Outline: as §1

[6] = tested on: Tov112D
Outline: as §1

Measured: Potency

CCCC1=CC2=C(CO1)C(=O)C(C)(OC(=O)c1c(C)cc(OC)cc1O)C(O)C2 (centres undefined)
inactive: all assays above

C[C@]1(O)CC[C@@H]2C(C(=O)O)=CO[C@@H](O[C@@H]3O[C@H](COC(=O)c4ccc(O)cc4)[C@@H](O)[C@H](O)[C@H]3O)[C@@H]21
inactive: all assays above

CN1C(=O)N[C@@H](Cc2c[nH]c3c(Cl)cccc23)C1=O
inactive: all assays above

CCOC(=O)Nc1nc2ccccc2[nH]1
inactive: all assays above

OC[C@H]1O[C@@H](OC(CCCCc2ccc(O)cc2)CCc2ccc(O)cc2)[C@H](O[C@@H]2OC[C@](O)(CO)[C@H]2O)[C@@H](O)[C@@H]1O (some centres undefined)
inactive: all assays above

C[C@@H]1CC[C@]2(C(=O)O[C@@H]3O[C@H](CO)[C@@H](O)[C@H](O)[C@H]3O)CC[C@]3(C)C(=CCC4[C@@]5(C)C[C@@H](O)[C@H](O)C(C)(C)C5CC[C@]43C)C2[C@]1(C)O (some centres undefined)
inactive: all assays above

CC(=O)OCC(=O)O[C@@H]1[C@H]2[C@@H](OC(=O)c3ccccc3)[C@@H](C)C[C@]2(O)[C@H](OC(C)=O)C2(C)[C@H]3CC(C)(C)C(=O)[C@@H]3CC1(OC(C)=O)[C@@H]2OC(C)=O (some centres undefined)
inactive: all assays above

NS(=O)(=O)NCCNc1nonc1C(=Nc1ccc(F)c(Br)c1)NO
inactive: all assays above

CC(C)C(C#N)O[C@@H]1O[C@H](CO[C@@H]2OC[C@](O)(CO)[C@H]2O)[C@@H](O)[C@H](O)[C@H]1O (some centres undefined)
inactive: all assays above

NC1CCC(N[C@@H]2C[C@H]2c2ccccc2)CC1 (some centres undefined)
inactive: all assays above

C=C1C[C@]23C[C@H]1CC[C@H]2[C@@]12C=C[C@H](O)[C@@](C)(C(=O)O1)[C@H]2[C@@H]3C(=O)O
inactive: all assays above

CC(C)CC(=O)n1cc(C(N)=O)c(=O)cc1C(O)c1ccccc1 (centres undefined)
inactive: all assays above

C=C[C@H]1[C@H](O[C@@H]2O[C@H](CO[C@@H]3OC[C@](O)(CO)[C@H]3O)[C@@H](O)[C@H](O)[C@H]2O)OC=C2C(=O)OCC[C@H]21
inactive: all assays above

CC(=O)OC1C(O)C(C)=C(CCC(C)CC(=O)O)C2(C)CCCC(C)(C)C12 (centres undefined)
inactive: all assays above

COC(=O)c1ccc(O[C@@H]2O[C@H](CO)[C@@H](O)[C@H](O)[C@H]2O)c(OC)c1
inactive: all assays above

COc1cccc2c1CCC[C@H]2CN(C)CCc1ccc2ccoc2c1
inactive: all assays above

CC(=C/C(=O)O)/C=C/[C@]1(O)[C@@]2(C)CO[C@]1(C)C[C@H](O[C@@H]1O[C@H](CO)[C@@H](O)[C@H](O)[C@H]1O)C2
inactive: all assays above

CC1(C)CC[C@]2(C(=O)O)CC[C@]3(C)C(=CCC4[C@@]5(C)C[C@@H](O)[C@H](O)C(C)(C)C5CC[C@]43C)[C@@H]2[C@@H]1O (some centres undefined)
inactive: all assays above

O=C1CC(c2ccc([N+](=O)[O-])cc2)=NN1c1ccccc1
inactive: all assays above
